Structures are written as SMILES. Hit rate of the full screen: of about 9,400 compounds, fewer than 10 were called active. About 5% were inconclusive and are not listed. Not all results are given here. Results with a measured potency or affinity are listed apart. A number with no mark means an inactive call. The rule behind the calls is not given here.

A short description of the assay: Vibrio cholerae quorum sensing activators, luminescence (AID 686977). The following applies: V. cholerae quorum sensing reporter, 6 h, active compounds read high; dose 50, dose unit µM unless noted.
Regarding `Cc1ccc(C(=O)c2ccc([N+](=O)[O-])cc2)cc1C`, the luminescence was 40.
With `COC(=O)c1c(NC(=O)C2CC2)sc2c1CCCC2`, the luminescence is 40.
For the compound `CS(=O)(=O)N(CC(=O)NCCC1=CCCCC1)C1CCCCC1`, the luminescence is 40.
Consider `O=C(CSc1nnc(C2CC2)n1Cc1ccccc1)c1cc2ccccc2o1`, for which the luminescence is 80.
Then `COc1ccc(NC(=O)CSc2nc(O)cc(=O)n2C)cc1`, with 0; and `COc1cc(NC(=O)Cn2nc(C(F)(F)F)c3c2CCCC3)cc(OC)c1OC`, with 280.
With `CCOCCCN(Cc1ccco1)C(=O)c1cc2c(=O)[nH]c3ccc(C)cc3c2s1`, the luminescence is 0.
With `COc1cccc(-c2nc(CS(=O)CC(=O)NCc3ccccc3Cl)c(C)o2)c1` (stereo not given), the luminescence was 0.
The result for `COC(=O)c1ccccc1NC(=O)C1CC(=O)N(c2ccccc2)C1` (stereo not given) reads 0; that for `CCOC(=O)Cc1csc(-n2sc3ccccc3c2=O)n1`, 0.
The result for `O=C(NC1CCCc2ccccc21)C1CCN(C(=O)c2sccc2-n2cccc2)CC1` (stereo not given) reads 40; that for `COC(=O)[C@H](C)NC(=O)Nc1cccc(C)c1`, 0.
Then `CNC(=O)NC(=O)CSc1ncc(C(F)(F)F)cc1Cl`, with 0.
Regarding `N#Cc1ccccc1OCC(=O)NC(N)=O`, the luminescence is 0.
With `Cc1cc(NS(=O)(=O)c2ccc(NC(=O)C(C(C)C)N3C(=O)c4ccccc4C3=O)cc2)nc(C)n1` (stereo not given), the luminescence is 0.
Then `CCOC(=O)COc1cccc2c(=O)n(CC(=O)N3CCc4ccccc43)ccc12`, with 0; and `Cn1c(=O)c2c(nc(N3CCCCCC3)n2CCSc2nc3ccccc3o2)n(C)c1=O`, with 0.
Then `O=C(Nc1ccc(Br)cc1F)C1CCCN(S(=O)(=O)c2cnc[nH]2)C1` (stereo not given), with 0; and `O=C(Nc1nccs1)c1nc(-c2ccccc2)n(-c2ccccc2)n1`, with 280; and `Cc1csc2nc(CNC(=O)C3CC=CCC3C(=O)O)cn12` (stereo not given), with 0.
The result for `COC(=O)c1ccccc1NC(=O)Nc1nnc(N2CCC(C)CC2)s1` reads 0; that for `CC(=O)Nc1nnc(-c2ccc(Cl)s2)o1`, 0.
As for `CCOC(=O)N1CCN(C(=O)C2CCCN(S(=O)(=O)c3cccnc3)C2)CC1` (stereo not given), the luminescence was 0.
The result for `O=C(CCc1ccccc1)Nc1ccc(F)cc1F` reads 40; that for `Cc1cccc(C)c1NC(=O)c1sccc1SCc1cccc(C(F)(F)F)c1`, 40.
Turning to `COC(=O)c1cc(COc2ccc3c4c(c(=O)oc3c2)CCCC4)c(C)o1`, the luminescence is 0.
The result for `COc1ccc(OC)c(NC(=O)c2cn(C)c(=O)c3cc(OC)c(OC)cc23)c1` reads 0; that for `CC1(C)CC(=O)c2cc(OCC(=O)N3CCOCC3)ccc2O1`, 40.
The result for `CC(C)C(NC(=O)c1cccs1)c1nnc(SCC(=O)Nc2nccs2)n1C` (stereo not given) reads 40; that for `COC(=O)c1nn(-c2ccccc2)c(Cl)c1/C=N/OCc1ccc(Cl)cc1Cl`, 40; that for `CC(C)CC(=O)Nc1ccc(S(=O)(=O)NCc2ccco2)cc1`, 0.
Turning to `CCOC(=O)C(C)Sc1nnc(Cc2cc(=O)[nH]c(=O)[nH]2)n1-c1ccc(OCC)cc1` (stereo not given), the luminescence is 0.
The result for `CC1CCCCC1NC(=O)c1ccc(CNc2c(N3CCCC3)c(=O)c2=O)cc1` (stereo not given) reads 0; that for `Cc1cnc(C(=O)Nc2cccc3cccnc23)cn1`, 40.
On to `CN1CCN(c2cc3c(c4c2[nH]c2ccccc24)C(=O)CC(C)(C)C3)CC1`, for which the luminescence was 40.
As to `Cc1cc(C(=O)CSc2nnc(-c3ccc(F)cc3)o2)c(C)n1CC1CCCO1` (stereo not given), the luminescence was 0.
Then `CCOC(=O)/C(C#N)=C\c1ccc(N2CCN(C)CC2)cc1`, with 0.
The result for `CCOC(=O)C1CCN(C(=O)C2CCN(S(=O)(=O)c3cccc4cccnc34)CC2)CC1` reads 0; that for `Cc1n[nH]c(=S)c2nn(-c3ccccc3F)c(C)c12`, 0.
The result for `Cn1c(C(=O)N2CCN(Cc3ccc4c(c3)OCO4)CC2)cc2c(=O)n(C)c3ccccc3c21` reads 0; that for `CCC(Cc1ccccc1)NC(=O)CN1C(=O)CSc2ncccc21` (stereo not given), 0.
`OCCN1CCN(c2ncnc3ccc(Br)cc23)CC1`: the luminescence was 200.
Then `CC1=CC(C)(C)N(S(=O)(=O)c2ccc(F)cc2)c2ccccc21`, with 0; and `COc1ccc(C(=O)Nc2cc3c(cc2C#N)OCO3)cc1S(=O)(=O)NCc1ccco1`, with 0.
The result for `CCOC(=O)c1c(C)nc2ccccc2c1C` reads 40; that for `CCc1nn(CC(=O)NCCCN2CCc3ccccc3C2)c(=O)c2cc3sccc3n12`, 0.
The result for `COc1ccc(-n2nnnc2SCC#CCO)cc1` reads 0.
Regarding `Cc1nnc(SCC(=O)NCc2ccco2)n1Cc1ccccc1`, the luminescence was 0.
For the compound `CC(C)OC(=O)CSc1nnc(-c2ccccc2)n1N`, the luminescence was 40.
In the case of `O=c1c2ccccc2nnn1CSc1nnc(-c2cccnc2)n1-c1ccccc1F`, the luminescence is 0.
The result for `O=[N+]([O-])c1cc(-c2cnc3ccccc3n2)ccc1Oc1ccc(F)cc1` reads 40; that for `Cc1ccc(CN(C)C(=O)C2CCCN2C(=O)c2cccs2)o1` (stereo not given), 320.
The result for `CCn1cc(S(=O)(=O)CC(=O)Nc2cc(C)on2)c2ccccc21` reads 0; that for `CCCCN(C(=O)c1cnc2n(c1=O)CCS2)c1ccccc1`, 0.
Then `CCc1nc2c(cnn2-c2ccc(F)cc2)c(=O)n1-c1ccc(N2CCC(C)CC2)cc1`, with 0; and `O=C(NCC(c1cccnc1)N1CCN(c2ccccc2F)CC1)c1ccco1` (stereo not given), with 0.
For `CCC(C)NC(=O)CS(=O)Cc1nc(-c2cccc(OC)c2)oc1C` (stereo not given), the luminescence is 40.
The result for `Cc1ccc(-c2nnc(SCc3nc(N)nc(Nc4ccccc4C)n3)n2N)cc1` reads 0; that for `O=C(NCc1ccco1)c1nnc(Cc2ccc(Cl)cc2)o1`, 0; that for `CCOC(=O)C1=C(c2ccccc2)O/C(=C(\C(=O)OC)C(F)(F)F)S1`, 40.
The result for `COc1ccc(C2N(C(=O)CN3CCOCC3)CCN2S(=O)(=O)c2ccccc2)cc1` (stereo not given) reads 0; that for `Cc1cccc(N2CCN(C(=O)CN3CCOc4ccccc43)CC2C)c1` (stereo not given), 0; that for `Cc1onc(-c2ccccc2Cl)c1C(=O)Nc1cccc(-c2nc3ncccn3c2C)c1`, 40.
As for `CC(=O)CC(c1ccccc1)S(=O)(=O)c1ccc(C)cc1` (stereo not given), the luminescence is 40.
The result for `CCN(CC)c1ncnc2sc(C(=O)N3CCN(c4ccc(OC)cc4)CC3)c(C)c12` reads 160; that for `c1cc2c3c(cccc3c1)NC1(CCCCC1)N2`, 40; that for `O=C(Nc1ccc(Cc2ccncc2)cc1)c1ccc(Cl)c([N+](=O)[O-])c1`, 0.
Then `COc1cccc(S(=O)(=O)NCc2ccc(C(=O)NCC3CCCO3)cc2)c1` (stereo not given), with 40; and `O=C(Nc1ccc2c(c1)OCCO2)c1ccc(CN2CCOCC2)cc1`, with 0; and `COCCOC(=O)C1=C(C)NC2=C(C(=O)CC(c3cccs3)C2)C1c1ccsc1` (stereo not given), with 40.
Then `CCN1CCN(c2nc3c(c(=O)[nH]c(=O)n3C)n2CCSc2nc3ccccc3s2)CC1`, with 0; and `CCc1ccc(C2CC(c3ccc(F)cc3)Nc3nc(N)nn32)cc1` (stereo not given), with 40.
On to `COc1ccccc1C(=O)N1CCNC(=O)C1CC(=O)Nc1cccc(C)c1` (stereo not given), for which the luminescence is 0.
The result for `O=C(O)c1[nH]c2ccccc2c1CC(=O)N1CCOCC1` reads 0; that for `Cc1cc(C(=O)Nc2c(C)nn(Cc3ccc(F)cc3)c2C)on1`, 0; that for `COC(=O)c1ccc(NC(=O)CN(Cc2ccc(Cl)cc2)S(C)(=O)=O)cc1`, 0.
For the compound `CC(C)SCCCOc1ccc(C(C)(C)C)cc1`, the luminescence is 0.
The result for `CCOC(=O)C1CCCN(c2c(NCCCN(C)c3ccccc3)c(=O)c2=O)C1` (stereo not given) reads 0.
Turning to `COC(=O)c1ccc(NC(=O)CSc2nnc(COc3ccc4c(c3)CCCC4)o2)cc1`, the luminescence is 40.
The result for `CCC(=O)NCCCOc1ccccc1` reads 0; that for `O=C(Nc1ccc2c(c1)CCC2)c1cc(S(=O)(=O)N2CCN(c3ccccc3)CC2)ccc1Cl`, 0.
Then `CCOC(=O)c1sc2nc(C)cc(C)c2c1NC(=O)c1ccco1`, with 0.
Turning to `CCOC(=O)N1CCC(NC(=O)C(Cc2ccccc2)NC(=O)C2CCCCC2)CC1` (stereo not given), the luminescence was 0.
The result for `CCOc1cc(N2CCOCC2)c(OCC)cc1NC(=O)CN1CCc2ccccc2C1` reads 0.
The result for `CCn1ncc(C2=NOC(C(=O)NCc3ccc(OC)cc3)C2)c1C` (stereo not given) reads 0; that for `COc1ccc(-n2c(Cn3c(=O)sc4ccccc43)nnc2SCC(=O)N2CCCCC2)cc1`, 0.
Then `COc1ccc(NC(=O)c2c(NC(=O)CNCc3ccco3)sc3c2CCC3)c(OC)c1`, with 40.
For the compound `COC(=O)c1nc2cc(C)ccn2c1F`, the luminescence was 40.
Then `Cc1ccc(NS(=O)(=O)c2cc(C(N)=O)ccc2C)cc1`, with 0; and `Cc1ccc([N+](=O)[O-])cc1N=Cc1ccc(Br)s1`, with 40; and `CC(=O)N(c1ccc(Br)cc1)C1C=CS(=O)(=O)C1` (stereo not given), with 0.
The result for `Cc1cc2ccccc2n1CCNC(=O)c1cccs1` reads 0.
The result for `Cc1cc(C)nc(NC(=O)c2cnc3sccn3c2=O)n1` reads 0; that for `CCn1c(=O)cc(OCC(=O)NCCC(C)C)c2ccccc21`, 40; that for `C=CCNC(=O)CN(c1cccc(Br)c1)S(C)(=O)=O`, 0.
Consider `CCOC(=O)c1c(-c2ccccc2)csc1NC(=O)c1ccc(S(=O)(=O)N2CC(C)OC(C)C2)cc1` (stereo not given), for which the luminescence was 40.
Then `COc1cc(C(=O)N(Cc2cccc(Cl)c2)C2CCS(=O)(=O)C2)cc(OC)c1OC` (stereo not given), with 40; and `Cc1ccc2oc(=O)c3cnn(CC(=O)NC4CCN(Cc5ccccc5)CC4)c3c2c1`, with 0.
Then `CC(C)C(=O)Nc1nc2cc3c(cc2s1)OCO3`, with 0.
The result for `COC(=O)c1[nH]c2cc(OC)ccc2c1NC(=O)CCN1CCN(c2ccccc2)CC1` reads 40.

For the origin of these results see PubChem BioAssay AID686977 (Southern Research Specialized Biocontainment Screening …, 2013).
